BasE inh: BasE siderophore biosynthesis inhibition | purified BasE, fluorescence polarization binding displacement | inhibition, % (no concentration beside the values) | 84,000 tested, 0.1% active;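 note: 0% = negative plate control signal and 100% = positive plate control signal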
Sa helicase inh: S. aureus DNA helicase inhibition | purified S. aureus helicase, fluorescence unwinding assay | inhibition, % (concentration not given with the values) | 120,000 tested, 0.05% active | AID 485395;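 note: 0% = mean of negative control wells and 100% = mean of positive control wells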
Numbers without * were called inactive; . = not tested or not shown. Only some compounds are listed: those with a hit (about 0.11% of all), similar ones and a draw of the others. Cut-off read from the data, not from the text of the source: active = inhibition above about 25% (passing the limit was not always enough); inactive = the rest.

SMILES | BasE inh | Sa helicase inh
O=C(c1ccco1)N1CCN(c2c3c(nc4nncn24)CCC3)CC1 | -1 | 1
COc1ccc(-c2csc(/C(C#N)=C(\O)CSc3nccn3C)n2)cc1OC | 31* | 5
CC(C)N1CC=C2C(C1)C(c1ccccc1)C(C#N)=C(N)C2(C#N)C#N (stereo not drawn) | . | -4
CCC1CCCCN1C(=O)Cn1cc(S(=O)(=O)N(C)C)ccc1=O (stereo not drawn) | 3 | 29*
N#Cc1ccccc1CSc1nc2ccccc2s1 | 0 | -17
CCCCOc1cccc2c1CCN(CC)C2=O | -1 | 6
CN(C)S(=O)(=O)c1ccc(=O)n(CC(=O)NCC2COc3ccccc3O2)c1 (stereo not drawn) | 1 | -11
CN1/C(=C/c2cccc[n+]2C)C=Cc2ccccc21 | 1 | 54*
Cc1cc(/C=N\NC(=O)COc2cccc3cccnc23)c(C)n1-c1cccnc1 | -1 | -25
COc1ccc(-c2nn(C)c3sc(C(=O)NCCCN4CCOCC4)cc23)cc1OC | . | 32
Cc1nonc1NC(=O)CSc1ccccn1 | 57* | 3
O=C(CN1CCOCC1)NN1C(=O)c2cccc3cccc(c23)C1=O | 1 | 1
CC(C)N1CC=C2C(C1)C(c1ccccc1Cl)C(C#N)=C(N)C2(C#N)C#N (stereo not drawn) | 26* | -13
Cc1cccc(OCC(=O)NC2CCCC2)c1 | 29* | -6
C=CC[n+]1ccc(/C=C/c2ccccc2O)c2ccccc21 | -1 | 42*
O=C(O)c1cc(-c2ccccc2)nc2ccccc12 | . | 6
Cc1ccc(C)n1-c1ccc(C(=O)O)cc1O | 47* | -13
Cc1cccc(OCC(=O)Nc2ccccc2)c1 | . | 11
CCCN1CCN(CCCNC(=O)c2cc3c(-c4ccc(OC)c(OC)c4)nn(C)c3s2)CC1 | . | 50*
C=CCn1c(N)c(C(=O)OCC)c2nc3ccccc3nc21 | -5 | -27
CCOC(=O)C1=C(N)Oc2cc(C)oc(=O)c2C1c1ccccc1F (stereo not drawn) | 28* | 7
CN(C)CCSc1nc(-c2cccs2)cc(-c2ccc(Cl)cc2)c1C#N | . | -12
COC(=O)C1=CNC=C(C(=O)OC)C1c1ccccc1C | 29* | 20
CCN(CC)CCCNc1nc2cc(OC)c(OC)cc2c2nc(-c3ccccc3)nn12 | . | 74*
Cc1ccc2c(cnn2C(=O)CCCC(=O)N2CCc3ccccc32)c1 | -1 | 18
SMILES | BasE inh | Sa helicase inh
O=C(N=C1SCCN1CC(O)c1ccccc1)c1ccccc1 (stereo not drawn) | 3 | -6
O=C(CSc1ccccn1)Nc1ncccn1 | 6 | -8
O=C(O)c1cc(-c2ccccc2)nc2c1cnn2Cc1ccncc1 | 99* | -13
CN1C=C/C(=C\c2cc[n+](C)c3ccccc23)c2ccccc21 | . | 86*
CS(=O)c1scc(-c2ccc(Cl)cc2)c1C#N (stereo not drawn) | 29* | 0
Oc1cc(C(F)(F)F)cc(C(F)(F)F)c1 | . | -16
Cc1cc(C)cc(Nc2csc(/N=C/NO)n2)c1 | . | 6
CC1Cc2ccccc2N1C(=O)CNc1cc(C(F)(F)F)ccc1N1CCOCC1 (stereo not drawn) | 1 | -6
Cc1noc(NS(=O)(=O)c2ccc(NC(=O)c3ccccc3)cc2)c1C | 3 | -10
CN(C1=NC(=O)/C(=C\c2ccccc2Cl)S1)c1ccc(O)cc1 | 1 | 5
O=C(/C=C/c1ccccc1)Nc1ccc(O)cc1 | 20 | -9
Cc1ccc2oc(=O)c3cc(C(=O)NCCN4CCCCC4C)sc3c2c1 (stereo not drawn) | . | 46*
O=C(/C=C/c1ccccc1)Nc1cccnc1 | 36* | -9
OCCNCCSc1nnc(-c2cccs2)o1 | 3 | 2
COc1ccc(-c2csc(/C(C#N)=C(\O)CSc3nnc(-c4ccccc4F)n3C3CC3)n2)cc1OC | -2 | 6
O=C(CC1C(=O)NC2CCCCC2N1C(=O)Nc1cccc(Cl)c1)Nc1ccc2c(c1)OCO2 (stereo not drawn) | 0 | 17
Cc1cc(C(=O)O)ccc1-n1c(C)ccc1C | 3 | -22
COc1ccccc1C(=O)NCCC(=O)Nc1cc(C(N)=O)cc(C(N)=O)c1 | -1 | -8
Cc1cc2occ(CC(=O)Oc3ccc(-c4nnco4)cc3)c2cc1C | 1 | -3
CC1=C/C(=N\NC(=S)Nc2cc(C)ccc2C)CC1 | 1 | -2
Cc1ccc2oc(=O)c3cc(C(=O)NCCCN4CCN(C)CC4)sc3c2c1 | -4 | -6
COC(CNC(=O)/C=C1\Sc2ccccc2N(Cc2ccccc2F)C1=O)OC | . | 8
CCN(CC)CCCNc1nc2cc(OC)c(OC)cc2c2nc(-c3cccnc3)nn12 | 2 | 43
Oc1ccccc1/C=N/[n+]1ccccc1 | . | -1
COC(=O)C1=CNC=C(C(=O)OC)C1c1cccc2ccccc12 | . | -1
CC1=C(C(=O)OC(C)C)C(c2ccccc2F)C(C#N)=C(N)O1 (stereo not drawn) | -3 | 12
CN1/C(=C/C=C(C#N)C#N)C=Cc2ccccc21 | 1 | -50
CCN(CC)Cc1nc2ccccc2[nH]1 | 1 | 7
NC(=O)C1CCN(Cc2cc(=O)oc3cc(O)ccc23)CC1 | 1 | 4
